The source of these data is PubChem BioAssay (NCI).

The panel holds about 79,000 compounds, 15% with a hit somewhere; the sample as a whole holds those more often. A number with no mark means an inactive call. Active and inactive are the calls of the source. Rule as the data show it: active = growth inhibition above about 70%; inactive = the rest.

The assay in a line: NCI Yeast Anticancer Drug Screen. Data for the rad50 strain (AID 155).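 Also: 0% = growth of vehicle-only cultures of the same strain.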 Conditions: S. cerevisiae rad50 strain growth inhibition; at 50.0 µM; active compounds read high. The method, then:
Growth inhibition of yeast strains with defined genetic alterations is measured as a screen for potential anti-cancer activity. Selected strains with alterations in DNA damage repair or cell cycle control were exposed to compounds and growth inhibition was measured relative to vehicle treated controls. The strain used in this assay is rad50
Turning to `O=[N+]([O-])c1ccc(-n2[nH]nnc2=S)cc1`, the growth inhibition was -6.7%.
As for `CCOc1cc2c(cc1O)C=C[C@@H]1[C@@H]2CC[C@]2(C)[C@@H](O)CC[C@@H]12`, the growth inhibition is 33.8%.
In the case of `COC(=O)C1=CCCC2CN3CCc4c([nH]c5ccccc45)C3CC12` (stereo not given), the growth inhibition was 13.8%.
For `O=C(NC(CO)C(O)c1ccc([N+](=O)[O-])cc1)C(Cl)Cl` (stereo not given), the growth inhibition was -32.2%.
Take `CCCCCCCC/C=C\CCCCCCCCOC(N)=O`: the growth inhibition was -30.7%.
The result for `Cc1n[nH]c(=O)n(/N=C\c2c[nH]c3ccccc23)c1=O` reads 0.2%; that for `NC(=O)NC(CCCN=C(N)N)C(=O)O` (stereo not given), -21.4%; that for `CC(=O)[CH-]C(=O)c1ccccc1.CC(=O)[CH-]C(=O)c1ccccc1.O=S(=O)([O-])c1cc([O-])c2c([O-])cc(S(=O)(=O)[O-])cc2c1.[Na+].[Zr+4]`, 21.3%.
With `CN1C2CCC1CC(OC(=O)C(O)c1ccccc1)C2` (stereo not given), the growth inhibition was 9.3%.
As to `CCOC(=O)CC(=O)c1ccc(C)cc1`, the growth inhibition was -13.6%.
Take `COc1cc2oc3c(c(=O)c2c(O)c1/C=C/C(C)C)CCC(C)(C)Oc1cc(O)ccc1-3`: the growth inhibition is 22.6%.
Take `COc1ccc(N=C(C)C(C)=Nc2ccc(OC)cc2)cc1`: the growth inhibition was -3%.
For `C=C1CC2(C)CCC(OC(=O)C3(C)OC3C)C(C)(OC(C)=O)C2CC1=C(C)C` (stereo not given), the growth inhibition is 7.7%.
For the compound `N#Cc1n[nH]n(-c2ccccc2)c1=O`, the growth inhibition was -26.3%.
The result for `COc1cc(OC)cc(C(=O)Cl)c1` reads -24.4%; that for `CCOC(=O)c1sc(N)nc1-c1ccccc1`, 10.7%; that for `N#[N+]c1c(O)cc(S(=O)(=O)O)c2ccccc12`, -21.6%.
Consider `O=c1oc(-c2ccccc2)nc2cc(Cl)ccc12`, for which the growth inhibition is -0.3%.
For the compound `COC(=O)c1ccc2oc(=O)cc(C)c2c1O`, the growth inhibition is -7.6%.
Then `[O-]c1ccccc1/C=N/C(/N=C/c1ccccc1[O-])c1ccccc1O.[O-]c1ccccc1/C=N/C(/N=C/c1ccccc1[O-])c1ccccc1O.[Zr+4]`, with 0.55%; and `COC(=O)C(/C(=N/NC(N)=O)C(=O)Nc1ccc(C)cc1)c1nc2ccc([N+](=O)[O-])cc2[nH]c1=O` (stereo not given), with 22.1%; and `O=C(/C(=N/N=C\c1ccc([N+](=O)[O-])cc1)c1ccccc1)c1ccccc1`, with -10.6%.
The result for `CCCCCCCCCC(O)CC(=O)c1c(O)cccc1O` (stereo not given) reads 69.8%; that for `Cc1ccc(/C=C2/N=C(N/N=C\c3ccccc3)NC2=O)cc1`, -6.15%; that for `CCOc1ccc(Br)cc1/C=C1\N=C(c2ccccc2)OC1=O`, -2.25%.
As for `COc1cc(C2N(c3ccccc3)CCN2c2ccccc2)cc(OC)c1OC`, the growth inhibition was 59%.
In the case of `COc1cc(C)c2c(c1C=O)Oc1c(c(C)c(O)c3c1C(O)OC3=O)OC2=O` (stereo not given), the growth inhibition was 25.3%.
On to `CCCCCCCCCC(=O)CC(=O)c1c(O)cc(O)cc1O`, for which the growth inhibition is 87.8% (active).
The result for `COc1ccc(-c2coc3c4c(ccc3c2=O)OCO4)cc1OC` reads 3.6%.
In the case of `CC1CC(C(=O)OC2OC(COC3OC(CO)C(OC4OC(C)C(O)C(O)C4O)C(O)C3O)C(O)C(O)C2O)C2CCC3(C)C(=CCC4(C)C3CCC3C(C)(CO)C(O)C(O)CC34C)C2C1C` (stereo not given), the growth inhibition is 60.1%.
As to `O=C(Cc1nc2ccc(C(=O)c3ccccc3)cc2[nH]c1=O)C(=O)Nc1ccccc1[N+](=O)[O-]`, the growth inhibition was 2.75%.
On to `COc1ccc2nc(NC(=O)/C(C#N)=C/c3ccccc3)sc2c1`, for which the growth inhibition was 5.9%.
In the case of `CC1CC(C)(C)N=C(Cc2ccccc2)O1` (stereo not given), the growth inhibition was -26.6%.
Then `Cc1c(Cl)cccc1NCN1C(=O)c2ccccc2C1=O`, with 9.65%; and `CCOc1ccc(/C=C(/C#N)C(N)=O)cc1`, with 9.7%; and `CCCCCCCCCCCCC/C=C/[C@H]1[C@@H](C(=O)OC)N1S(=O)c1ccc(C)cc1` (stereo not given in full), with -15.1%.
Consider `Cc1ccccc1Nc1n[nH]c(=S)s1`, for which the growth inhibition was 46.1%.
As to `Nc1ccc(Nc2nc3ccccc3s2)c(O)c1`, the growth inhibition is 22.6%.
Then `CCN(CC)CCN(C)CC(=O)Nc1ccccc1C`, with 1.9%; and `CC(C)=CC(O)C/C(C)=C/CC/C(C)=C/CCC1(C)C(CCCO)/C(=C(/C)C=O)CCC1(C)O` (stereo not given), with 18.9%.
